ALDH1A1 inh: inhibitors of human aldehyde dehydrogenase 1A1 | 7.3% of 220,000 active | Potency, µM (series often up to 75.3 µM), actives largely listed as inhibitors | P00352 | Purified ALDH1A1, NADH fluorescence, propionaldehyde substrate; active = well fitted inhibition curve with a large enough effect, not every such curve was filed as active; inconclusive = small, poorly fitted or top-dose-only effect, or another doubt; inactive = no such curve, though single readings can be large or run the other way
RORg inh: inhibitors of mouse ROR gamma transcriptional activity | P51450 | Drosophila S2 Gal4-RORgamma UAS-luciferase reporter, 20 h | Potency, µM (top dose mostly 53.6 µM), actives largely listed as inhibitors | 5.4% of 310,000 active | AID 2551; note: nearly all actives have a fitted effect of over 60% in size
Target sequence (P51450 whole entry, looked up, the tested form may be a part): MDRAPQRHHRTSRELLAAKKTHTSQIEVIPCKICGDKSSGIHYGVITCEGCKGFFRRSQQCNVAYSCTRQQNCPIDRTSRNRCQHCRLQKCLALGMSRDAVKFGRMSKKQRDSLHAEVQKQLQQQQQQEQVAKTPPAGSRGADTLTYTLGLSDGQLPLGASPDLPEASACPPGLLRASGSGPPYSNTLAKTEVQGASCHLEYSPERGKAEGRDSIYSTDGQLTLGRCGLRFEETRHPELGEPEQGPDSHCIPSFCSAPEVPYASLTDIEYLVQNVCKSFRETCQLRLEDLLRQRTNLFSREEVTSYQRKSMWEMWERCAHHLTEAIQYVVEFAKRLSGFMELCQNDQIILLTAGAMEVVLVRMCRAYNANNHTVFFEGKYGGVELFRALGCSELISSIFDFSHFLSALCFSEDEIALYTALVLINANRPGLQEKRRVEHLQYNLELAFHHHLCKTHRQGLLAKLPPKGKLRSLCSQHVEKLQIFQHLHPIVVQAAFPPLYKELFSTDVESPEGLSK
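Luciferase reporter read in Schneider cells carrying Gal4-RORγ (mouse) and UAS-Photinus luciferase; cells given compound 1 h before 700 uM copper sulfate induction, then incubated 20 h at ambient temperature.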
PLK1 PBD block: blocks phosphopeptide binding to human PLK1 polo-box domain; Plk1 PBD binding of FITC phosphopeptide, fluorescence polarization; AID 720504; 2.8% of 360,000 active; Potency, µM, most hits filed as inhibitors; P53350; note: series mostly up to about 57 µM; nearly all actives have a fitted effect of over 65% in size
Gal4-VP16 FLuc: inhibits Gal4-VP16 luciferase reporter, ROR gamma counter-screen | Drosophila S2 Gal4-VP16 UAS-luciferase, luminescence, 20 h | Potency, µM (titrated, usually from 53.6 µM), most hits filed as inhibitors | 3.5% of 310,000 active;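 note: Gal4-VP16 expression switched on by copper sulfate through the metallothionein promoter; nearly all actives have a fitted effect of over 50% in size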
Sfp PPTase inh: inhibitors of Bacillus subtilis Sfp phosphopantetheinyl transferase; Biochemical Sfp PPTase activity, qHTS; Potency, µM, actives largely listed as inhibitors; 3.5% of 310,000 active; AID 1490;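 note: the enzyme is Sfp with the accession as filed and its product quenches rhodamine fluorescence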
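Sfp 15 nM + cpd, 15 min RT; start w/ rhodamine-CoA 5 uM, BHQ-2-YbbR 12.5 uM (final); 50 mM Hepes pH 7.6, 10 mM MgCl2, 0.01% NP-40, 0.01% BSA; read 525/598 nm at 0 and 30 min.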
Of the large screens only hits and unclear results are named; the others gave an inactive call. This is a sample that favours compounds with a hit; in the whole collection about 12% have one here. Unless noted, calls come from the whole dose curve; as a rule, active = well fitted curve in the direction sought with a large enough effect; inconclusive = small, poorly fitted or top-dose-only effect, or another doubt; inactive = no such curve, though single readings can be large; an effect the other way counts as inactive or inconclusive.

Cc1ccc(C(C)(C)c2ccc(C)cc2)cc1	none (no result: ALDH1A1 inh, PLK1 PBD block)
O=C(COC(=O)Cc1ccc(Cl)c(Cl)c1)NCCc1ccccc1	none (no result: ALDH1A1 inh, RORg inh, Gal4-VP16 FLuc, Sfp PPTase inh)
CSCCC(NC(=O)c1cc(S(=O)(=O)N2CCOCC2)ccc1C)c1nc2ccccc2[nH]1 (centres undefined)	none (no result: ALDH1A1 inh, RORg inh, Gal4-VP16 FLuc, Sfp PPTase inh)
NS(=O)(=O)c1ccc(-c2ccc(/C=C3\NC(=S)NC3=O)o2)cc1	PLK1 PBD block inconclusive, Sfp PPTase inh 5.6µM (no result: ALDH1A1 inh)
Cc1ccc(-n2c(C(C)C)nc3oc4ccccc4c(=O)c3c2=O)cc1	RORg inh inconclusive (no result: ALDH1A1 inh)
CC1=C(C(=O)Nc2ccccc2F)C(c2cccs2)C2=C(CCCC2=O)N1 (centres undefined)	ALDH1A1 inh inconclusive, PLK1 PBD block 24µM
CCOC(=O)NC(=S)c1ccc[nH]1	RORg inh 13µM, Gal4-VP16 FLuc inconclusive
CCCOc1ccc(-c2c(C(=O)N/N=C/c3ccsc3)nnn2-c2nonc2N)cc1	RORg inh 7.94µM, Gal4-VP16 FLuc inconclusive (no result: ALDH1A1 inh)
COc1cccc(/C=C2\SC(=S)N(C(C)C(=O)NC3C=CS(=O)(=O)C3)C2=O)c1 (centres undefined)	PLK1 PBD block 27µM (no result: ALDH1A1 inh)
COc1ccccc1OC(C)C(=O)Nc1nc(-c2ccc(S(=O)(=O)N3CCOCC3)cc2)cs1 (centres undefined)	none
Cc1noc(NS(=O)(=O)c2ccc(NC(=O)c3ccccc3NS(=O)(=O)c3ccc(F)cc3)cc2)c1C	none (no result: ALDH1A1 inh, RORg inh, Gal4-VP16 FLuc, Sfp PPTase inh)
CCN1C/C(=C/c2cccs2)c2nc3ccccc3c(C(=O)O)c2C1	Sfp PPTase inh 45µM (no result: ALDH1A1 inh)
Cc1ccc(-c2n[nH]c(=S)n2/N=C/c2c(C)nn(-c3ccccc3)c2C)cc1	RORg inh 6.3µM, Gal4-VP16 FLuc inconclusive
O=C(NCc1ccc(Cl)cc1)C1CCC(CNS(=O)(=O)c2ccccc2)CC1 (centres undefined)	none (no result: ALDH1A1 inh)
Cc1cc(C(=O)NNC(=S)NC(C)c2ccccc2)c2ccccc2n1 (centres undefined)	RORg inh 5µM
CCC(CC)NC(=O)c1oc2ccccc2c1COc1ccccc1	RORg inh inconclusive, Gal4-VP16 FLuc 28µM
CCN(CC)CCn1c(NC(=O)c2ccc(C)cc2)nc2ccccc21	RORg inh inconclusive, Gal4-VP16 FLuc inconclusive (no result: ALDH1A1 inh)
Cc1cccc2nc(CSc3ccc(Cl)cc3)cn12	RORg inh 7.9µM, PLK1 PBD block inconclusive, Gal4-VP16 FLuc inconclusive
COC(=O)[C@@H]1O[C@@H](c2c(OC)c(OC)c(C)c(OC)c2OC)[C@H](C)[C@@H](O)[C@@H]1C	none (no result: PLK1 PBD block)
FC1(F)C(F)(F)C(F)(F)C2(F)C(F)(F)C(F)(F)C(F)(F)C(F)(F)C2(F)C1(F)F (centres undefined)	none (no result: ALDH1A1 inh, PLK1 PBD block)
O=C1CCNc2cc3ccccc3cc21	ALDH1A1 inh inconclusive, PLK1 PBD block 21.2µM, Gal4-VP16 FLuc inconclusive
CC1=NNC(=O)C1Cc1ccccc1 (centres undefined)	none (no result: ALDH1A1 inh, RORg inh, Gal4-VP16 FLuc, Sfp PPTase inh)
COc1ccc2c(c1)CCC1C2=NN(/C(C)=C/C(C)=O)C1c1cccc(F)c1 (centres undefined)	ALDH1A1 inh 28µM, Gal4-VP16 FLuc inconclusive
Cc1ccc(NC(=O)CN2C(=O)S/C(=C/c3ccc(O)c([N+](=O)[O-])c3)C2=O)cc1C	ALDH1A1 inh inconclusive, PLK1 PBD block 21.2µM, Sfp PPTase inh inconclusive
Cc1ccc(-n2nc(C)c3c2NC2=C(C(=O)CC(C)(C)C2)C3c2ccccc2OCC(=O)O)cc1 (centres undefined)	ALDH1A1 inh inconclusive, PLK1 PBD block 27µM
Cc1ccc(-n2c(C)cc(/C=C3\SC(=O)NC3=O)c2C)cc1	none (no result: ALDH1A1 inh)
Clc1ccc(CSC2=NCCN2)cc1Cl	none (no result: RORg inh, PLK1 PBD block, Gal4-VP16 FLuc, Sfp PPTase inh)
COCCn1c(=S)[nH]c2cc(C(=O)N(CCO)Cc3ccccc3)ccc2c1=O	RORg inh 11µM, Gal4-VP16 FLuc inconclusive (no result: ALDH1A1 inh)
O=C(CSC(=S)N1CCN(c2ccccc2)CC1)Nc1nc(-c2ccccc2)c(-c2ccccc2)o1	RORg inh 10µM
CCC(=O)NC(=S)Nc1cccc(NC(=O)c2ccccc2C)c1	ALDH1A1 inh inconclusive, RORg inh inconclusive
COc1ccccc1CN1CCC2(CC1)CCN(C(=O)c1csnn1)CC2	none (no result: PLK1 PBD block)
Clc1ccc(-n2nnnc2SCc2cn3ccccc3n2)cc1	RORg inh inconclusive
COc1ccc(OCC(=O)N2CCCC(Nc3ccc(C)c(C)c3)C2)cc1 (centres undefined)	none (no result: ALDH1A1 inh, RORg inh, Gal4-VP16 FLuc, Sfp PPTase inh)
O=C(Nc1ccc(Cl)cc1)NC1CCCC1Cc1ccco1 (centres undefined)	ALDH1A1 inh 13µM (no result: Gal4-VP16 FLuc)
O=C1CC(c2ccco2)Cc2nc(N3CCN(Cc4ccc5c(c4)OCO5)CC3)ncc21 (centres undefined)	ALDH1A1 inh 18µM, Sfp PPTase inh inconclusive
S=c1[nH]nc(-c2cc(-c3ccccc3)n[nH]2)n1/N=C/c1cccs1	none
COc1cccc(NC(=O)NNC(=O)CCc2ccc(O)c(O)c2)c1	Sfp PPTase inh 56µM (no result: ALDH1A1 inh)
CCOC(=O)c1sc2nc(CC(=O)OC)nc(N3CCN(c4ccc(OC)cc4)CC3)c2c1C	ALDH1A1 inh 0.1µM
O=C(Nc1ccc(F)c(Cl)c1)Nc1cnccn1	none
CCC1(c2ccccc2)NC(=O)N(CC(=O)N2CC(=O)Nc3ccccc32)C1=O (centres undefined)	none (no result: ALDH1A1 inh, RORg inh, Gal4-VP16 FLuc, Sfp PPTase inh)
O=C(NC1CCN(Cc2ccccc2)CC1)C12CC3CC(CC(C3)C1)C2	RORg inh inconclusive
CCOC(=O)c1cccc(NC(=O)c2cc3ccccc3o2)c1	RORg inh inconclusive, Gal4-VP16 FLuc inconclusive (no result: ALDH1A1 inh)
NCC1OC(OC2C(N)CC(N)[C@@H](O)[C@@H]2OC2O[C@H](CO)[C@@H](O[C@@H]3OC(CN)C(O)C(O)C3N)C2O)C(N)C(O)C1O (some centres undefined)	none (no result: PLK1 PBD block)
CCN1CCN(c2ccc(S(=O)(=O)N3CCOCC3)cc2NC(=O)CC(C)C)CC1	none (no result: ALDH1A1 inh, RORg inh, Gal4-VP16 FLuc, Sfp PPTase inh)
CC(=O)NC(Cc1ccccc1)C(=O)N1CCN(C(=O)c2ccco2)CC1 (centres undefined)	ALDH1A1 inh 10µM
CCN(CC)S(=O)(=O)c1ccc(Cl)c(C(=O)NCc2ccccc2Cl)c1	ALDH1A1 inh 7.9µM
Cc1ccc2c(c1)C1(C=CC(=O)C=C1)CC(=O)N2C	none (no result: ALDH1A1 inh, PLK1 PBD block)
O=C(COc1ccc(S(=O)(=O)N2CCOCC2)cc1)NCCc1ccc(Cl)cc1	none (no result: ALDH1A1 inh, RORg inh, Gal4-VP16 FLuc, Sfp PPTase inh)
O=C(NCc1cccnc1)C1Cc2c(-c3ccc(Cl)cc3)ccnc2O1 (centres undefined)	none (no result: ALDH1A1 inh, RORg inh, Gal4-VP16 FLuc, Sfp PPTase inh)
Nc1ncnc2c1ncn2-c1ccccc1Cl	none (no result: ALDH1A1 inh, RORg inh, Gal4-VP16 FLuc, Sfp PPTase inh)
O=C(CSc1ncn[nH]1)c1ccco1	ALDH1A1 inh inconclusive, PLK1 PBD block 30µM, Sfp PPTase inh inconclusive
